# Screening results: PubChem, National Center for Advancing Translational Sciences (NCATS)
# Compounds with a hit are over-represented: about 19% of the library has one in this group of screens.
# HT1080 IDH1KD tx: qHTS for induction of synthetic lethality in tumor cells producing 2HG: qHTS for the HT-1080-IDH1KD cell line | HT-1080 IDH1 knockdown viability, ATP luminescence, 48 h | Potency, µM (titrated, usually from 46.1 µM), inactives show at the highest dose activity, negative = toxicity, actives largely listed as cytotoxic | 2% of 360,000 active | AID 686971, 2013;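 also: potency is read from the fitted curve at half-maximal effect; 0% = DMSO wells and -100% = cell-free medium wells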
#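 % activity derives from luminescence (CellTiter-Glo), normalised to DMSO and no-cell wells. HT-1080-IDH1KD cells, 750/well, had 48 h compound exposure at 37 °C.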
# TDP1 cell noCPT: qHTS for Inhibitors of human tyrosyl-DNA phosphodiesterase 1 (TDP1): qHTS in cells in absence of CPT; DT40 Tdp1-/- hTDP1 cells, no CPT, ATP luminescence, 48 h; Potency, µM (top dose mostly 46.2 µM), for inactives: top-dose activity change, negative = growth inhibition, most hits filed as inhibitors; 15% of 420,000 active; also: potency is read from the fitted curve at half-maximal effect; nearly all actives have a fitted effect of over 55% in size
#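 Luminescent ATP content (CellTiter-Glo) served as the growth readout. Knockout chicken DT40 cells expressing human TDP1 were exposed to compounds without camptothecin for a minimum 48 hr at 37 °C.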
# HT1080-NT tox: qHTS for induction of synthetic lethality in tumor cells producing 2HG: qHTS for the HT-1080-NT fibrosarcoma cell line; Potency, µM (top dose mostly 46.1 µM), inactives show top-dose activity, negative = less viability, most hits filed as cytotoxic; HT-1080-NT fibrosarcoma viability, CellTiter-Glo ATP luminescence, 48 h; AID 686970, 2013; 1.6% of 360,000 active;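 also: NT is the 2HG producing partner of a matched IDH1 knockdown line; potency is read from the fitted curve at half-maximal effect; 0% = DMSO-treated cells and -100% = media-only wells without cells; nearly all actives have a fitted effect of over 55% in size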
#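 Toxicity toward the 2HG-producing NT line was scored as %Activity, normalised to DMSO and no-cell wells, from CellTiter-Glo luminescence after 48 hours' treatment.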
# IL1B secr inh: qHTS for Inhibitors of Inflammasome Signaling: IL-1-beta AlphaLISA Primary Screen; THP-1 LPS/ATP IL-1B secretion, AlphaLISA, 16 h; stronger effect = lower value; activity change, % at 57.5 µM; 4.7% of 360,000 active; in the data active = activity change below about -50%; inconclusive = mostly about -30% to -49%
#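 Secreted IL-1B measured by AlphaLISA bead assay after 16 h compound exposure of THP-1 cells; compounds (final up to 57.5 uM) added 1 h before LPS (250 ng/mL) and ATP (1.25 mM) stimulation; lower signal means less secretion.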
# DT40 TDP1 CPT: qHTS for Inhibitors of human tyrosyl-DNA phosphodiesterase 1 (TDP1): qHTS in cells in presence of CPT; Potency, µM (highest dose often 46.2 µM), inactives show top-dose activity change, negative = growth inhibition, usual class: inhibitors; AID 686979, 2013; 12% of 420,000 active; chicken DT40 Tdp1-/-;hTDP1 cells + 20 nM CPT, ATP luminescence, 48 h; also: potency is read from the fitted curve at half-maximal effect; nearly all actives have a fitted effect of over 55% in size
#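 Chicken DT40 Tdp1-/- cells stably complemented with human TDP1 were seeded at 400 cells/well in medium containing 20 nM camptothecin, exposed to pin-transferred compounds, and grown at 37 °C for at least 48 hr. Viability was read as ATP luminescence.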
# An asterisk follows results filed as active; u = inconclusive; x = no result given; [ ] = dose if it differs, or a comment. Unless noted, calls follow the shape of the dose curve; as a rule, active = well fitted curve in the direction sought with a large enough effect; inconclusive = small, poorly fitted or top-dose-only effect, or another doubt; inactive = no such curve, though single readings can be large; an effect the other way counts as inactive or inconclusive. Unless noted, % is scaled to controls: 0 for no effect and ±100 for the full control effect.
SMILES,HT1080 IDH1KD tx,TDP1 cell noCPT,HT1080-NT tox,IL1B secr inh,DT40 TDP1 CPT
CCOC(=O)c1cnc2cc(C(F)(F)F)ccc2c1N1CCN(c2cccc(Cl)c2)CC1,x,23µM*,x,x,u
CN1C(=O)c2cccc(NCCCCCCN3C(=O)c4ccccc4C3=O)c2C1=O,-1%,9.2µM*,-5%,u,21µM*
C#CCN1C=CC(=O)[C@@H](OC(=O)Nc2ccc(Br)cc2)[C@H]1c1ccccc1Br,-13%,u,-3%,-25,u
COc1ccccc1-c1cc2nc(C)c(CCC(=O)NCc3cccc(Cl)c3)c(C)n2n1,x,18µM*,x,x,u
CCOc1ccc(NC(=O)N2CCc3ccccc3C2)cc1,12%,-14%,9%,-7,-18%
CCOc1ccccc1CNC(=O)c1cnc2sc(N3CCOCC3)nn2c1=O,x,-13%,x,x,-1%
COc1ccccc1-c1cc(C(=O)N/N=C/C=C/c2ccccc2[N+](=O)[O-])c2ccccc2n1,-4%,21µM*,-1%,-51*,18µM*
COc1ccc(S(=O)(=O)Nc2ccc3c(c2)sc(=O)n3C)cc1Cl,x,18µM*,x,x,23µM*
CCCc1cc(=O)oc2c(CNc3ccc(OCC)cc3)c(O)ccc12,6%,u,14%,0,12µM*
Cc1cccc(OCCOCCn2c(-c3ccc(Cl)cc3)nc3ccccc3c2=O)c1C,x,u,x,x,-26%
O=C(Nc1ccc(Cl)c(C(F)(F)F)c1)C1CCCN(S(=O)(=O)c2cnc[nH]2)C1 (stereo not drawn),u,u,-21%,22,u
CCCCN(C(=O)CSc1nnc(-c2ccccc2OC)n1C)c1c(N)n(Cc2ccccc2)c(=O)[nH]c1=O,-9%,-9%,-2%,-4,-4%
Cc1noc(C)c1C(=O)N1CCC2(CC1)CCN(C(c1ccccc1)c1ccccc1)CC2,x,u,x,x,-27%
CCOC(=O)CSc1nc2sc3c(c2c(=O)n1Cc1ccccc1)CC(C)CC3 (stereo not drawn),x,12µM*,x,x,u
COc1ccc(NC(=O)/C=C/c2ccc(OC(F)F)cc2)cn1,u,u,-13%,-54*,-25%
Oc1ccccc1-c1nc(NCCN2CCOCC2)c2ccccc2n1,21µM*,u,21µM*,x,u
Cc1ccc(NC(=O)CSc2nnc(C)n3c2cc2sccc23)c(C)c1,x,-17%,x,x,-21%
O=C(N/N=C/C(Cl)=C/c1ccccc1)c1ccc2c(c1)OCO2,u,21µM*,u,-16,u
Cc1ccc(-c2nnc(N3CCC(C)CC3)c3ccccc23)cc1,-20%,8.2µM*,-16%,-14,13µM*
O=c1c2cc(F)ccc2sn1-c1ccc(F)cc1,u,3.3µM*,u,-114*,2.6µM*
O=C(c1ccc(Br)cc1)C(CN1CCOCC1)c1ccccc1 (stereo not drawn),7.3µM*,2.1µM*,10µM*,-98*,1.3µM*
CCC(C)NC(=O)c1nn(-c2ccc(C)cc2)nc1CO (stereo not drawn),x,-10%,x,x,4%
CCN(C(=O)CCC(=O)N(CC)c1ccccc1)c1ccccc1,23%,u,13%,2,u
CC(C)Oc1ccc(C(=O)/C=C2/C(=O)Nc3ccccc32)cc1,u,12µM*,u,-100*,u
CCC(=O)N(C1=C(NC(C)C)C(=O)c2ccccc2C1=O)C(C)C,-3%,9.2µM*,-16%,60,21µM*
SMILES,HT1080 IDH1KD tx,TDP1 cell noCPT,HT1080-NT tox,IL1B secr inh,DT40 TDP1 CPT
O=C(NCC(c1ccc(F)cc1)N1CCOCC1)c1ccco1 (stereo not drawn),0%,15%,0%,8,-2%
O=C(NCc1n[nH]c(=S)n1-c1ccc(Cl)c(Cl)c1)c1ccco1,0%,-5%,-2%,0,11%
N#CC1CC(c2ccccc2)=NN1c1ccccc1[N+](=O)[O-] (stereo not drawn),-14%,-15%,-4%,u,-7%
C/C(=N\NC1=NCCN1)c1ccccc1,3%,u,1%,-1,5%
O=c1cnn(-c2ccc(Cl)cc2Cl)c(-c2ccccc2)c1,-21%,23µM*,-12%,-17,u
CCC(Oc1ccccc1)C(=O)N(Cc1ccccc1)c1ccccn1 (stereo not drawn),-6%,16µM*,0%,0,u
CC1CCCN(c2nc3c(c(=O)n(C)c(=O)n3C)n2CCSc2nc3ccccc3s2)C1 (stereo not drawn),-10%,18µM*,-4%,-12,16µM*
CN(Cc1nc2ccccc2c(=O)[nH]1)C(=O)c1cc2c(s1)CCCCC2,6%,16µM*,0%,35,23µM*
O=C(NC1CC1)c1ccc(Cn2c(SCc3ccc(F)cc3)nc3cccnc32)cc1,x,-29%,x,x,-30%
COc1ccc(-c2nc(-n3c(C)c(C(C)=O)c(C(C)=O)c3C)sc2C)cc1,-2%,23µM*,0%,-13,21µM*
CC1=C(C(=O)Nc2ccc(C)cc2Cl)C2(CCCCC2)OC1=O,x,16µM*,x,x,u
CCOC(=O)C1CCN(Cc2cc(=O)oc3c(C)c(C)ccc23)CC1,-8%,u,-9%,11,u
O=C(NCC1CCCO1)c1ccc(Br)s1 (stereo not drawn),19%,4%,19%,0,7%
O=C(NC1CCCC1)C(c1ccc(F)cc1)N(Cc1ccc(F)cc1)C(=O)c1ccn[nH]1 (stereo not drawn),-1%,-20%,-1%,-6,9%
NS(=O)(=O)c1cccc(NC(=O)CSc2nnc(C3CC3)n2-c2ccccc2)c1,-11%,u,-13%,29,-20%
Cc1cc(C)n2nc(SC(C)C(=O)N(C)c3ccccc3)nc2n1 (stereo not drawn),-1%,0%,7%,41,-29%
COc1cc(/C=C(/Sc2nnc(-c3ccc(F)cc3)o2)C(=O)O)ccc1OC(F)F,-21%,u,-1%,-12,u
C=CCC[C@H](Cc1ccc(F)cc1)C(=O)OC[C@H](Cc1c[nH]c2ccccc12)NC(=O)[C@H](CC=C)CC(=O)N[C@H](CO)Cc1ccccc1,-1%,u,0%,-8,u
Oc1ccc(/C=N/N=C/c2ccc(O)c(O)c2)cc1O,-16%,18µM*,u,51,u
CC(=O)N1c2nc(C(C)C)nn2C2(CCCCC2)[C@@H]2CCCC[C@@H]21,x,1.8µM*,x,x,4.1µM*
